This passage reports Potency and caspase activation results from PubChem BioAssay (Tox21).

SMILES strings stand for the structures. Results filed as inconclusive are left out. Where a call stands in place of a potency, no number is given. Active and inactive are the calls of the source. Calls come from the whole dose curve; as a rule, active = well fitted activation curve with a large enough effect in the repeat runs; inconclusive = weak or mixed curves; inactive = flat fitted curve, though single readings scatter.
Potency is the fitted concentration of half-maximal effect.

The nature of this experiment: Caspase-3/7 induction in HepG2 cells by small molecules, qHTS assay (AID 1346978). Note: nearly all actives have a fitted effect of over 15% in size. Particulars: HepG2 caspase-3/7 activation, Caspase-Glo luminescence, 17 h; series mostly up to 92.4 µM. The text has this:
National Center for Advancing Translational Sciences [NCATS] NIH Chemical Genomics Center [NCGC] U.S. Environmental Protection Agency [EPA] National Institutes of Environmental Health Sciences [NIEHS] National Toxicology Program [NTP] Assay overview: Apoptosis is a process of programmed cell death and plays a central role in the development of multicellular organisms. It is a highly regulated process and induces cell death by activating caspases, which are the members of cysteine aspartic acid-specific protease (caspase) family. Caspases involved in apoptosis are classified by their mechanism of action as initiator caspases (caspase-2, -8, -9 and -10) and executioner caspases (caspase-3, -6, and -7). Inhibition of apoptosis results in number of cancers, autoimmune diseases, inflammatory diseases and viral infection. To identify small molecule compounds that induce apoptosis, a homogeneous, luminescent Caspase-Glo 3/7 assay was used. Wild type HepG2 cells were used to screen Tox21 libraries for identifying caspase-3/7 activity inducers.
Assay Protocol Summary: HepG2 cells were dispensed at 2,000 per well in 5uL of culture medium into white solid bottom 1536-well plates (Corning Life Sciences, Corning, NY) using a Multidrop Combi (Thermo Scientific, Waltham, MA) dispenser. The assay plates were incubated at 37 C and 5% CO2 for 5hr, and then 23nL of compounds dissolved in DMSO and positive control were transferred using a Pintool station (Wako, San Diego, CA). The assay plates were incubated at 37C and 5% CO2 for 17hr. For caspase-3/7 activity read, 4uL of Caspase-Glo 3/7 reagent (Promega Corporation, Madison, WI) was added to each well of the assay plates using Flying Reagent Dispenser (FRD, Aurora Discovery, San Diego, CA) and incubated the assay plates at room temperature for 30min. The luminescence signal was quantified using a ViewLux plate reader (Perkin Elmer, Shelton, CT).
A general note: qHTS replaces the single test concentration by a dilution series.
As for `O=C(Oc1ccccc1)Oc1ccccc1`, the Potency result was “inactive”.

`O=C(Nc1ccc2c(O)c(N=Nc3ccc(N=Nc4ccc(S(=O)(=O)O)cc4)cc3)c(S(=O)(=O)O)cc2c1)c1ccccc1`: the Potency entry is “inactive”.

`CC1(C)CC(O)CC(C)(C)N1`: the Potency result is “inactive”.

On to `O=C(O)Cc1ccccc1Nc1c(Cl)cccc1Cl`, for which the Potency result is “inactive”.

`O=C1c2ccccc2C(=O)N1SC1CCCCC1`: the Potency result is “inactive”.

As for `CCN1C(=O)c2ccccc2C1Nc1ccc(OCCN2CCCCC2)cc1` (stereo not given), the Potency entry was “inactive”.

For the compound `CC(CO)Oc1ccccc1` (stereo not given), the Potency entry is “inactive”.

As for `Cc1cc(=O)oc2cc(O)cc(O)c12`, the Potency result is “inactive”.

On to `CCCCC/C=C\C/C=C\CCCCCCCC(=O)O`, for which the Potency entry is “inactive”.

As to `Nc1nc2c(ncn2COCCO)c(=O)[nH]1`, the Potency entry was “inactive”.

For `O=C(O)c1cc(O)c2ccccc2c1O`, the Potency entry is “inactive”.

`CC/C=C\CCCCCO`: the Potency result was “inactive”.

Consider `CCCCCCCCCCCCCC[N+](C)(C)C`, for which the Potency entry was “inactive”.

In the case of `O=C(/C=C/c1ccc(O)c(O)c1)O[C@@H](C(=O)O)[C@@H](OC(=O)/C=C/c1ccc(O)c(O)c1)C(=O)O`, the Potency result was “inactive”.

With `COC(C)=O`, the Potency entry is “inactive”.

`c1ccsc1`: the Potency entry was “inactive”.

Take `Fc1ccc(C(c2ccc(F)cc2)N2CCNCC2)cc1`: the Potency result is “inactive”.

On to `CCC(=O)OC(=O)CC`, for which the Potency result was “inactive”.

As to `CC(C)Cn1cnc2c(N)nc3ccccc3c21`, the caspase activation is -2.38% [at 19 µM] (inactive).

In the case of `CN1CCN(Cc2cc(-c3ccc4[nH]c(=O)oc4c3)co2)[C@@H](c2ccc(F)cc2)C1`, the Potency result was “inactive”.

Consider `CCOc1ccc2ccccc2c1C(=O)N[C@@H]1C(=O)N2[C@@H]1SC(C)(C)[C@@H]2C(=O)O`, for which the Potency result was “inactive”.

With `Cc1ccc(N/N=c2\c(=O)cc/c(=N\Nc3ccc(S(=O)(=O)O)cc3)c2=O)c(C)c1`, the Potency entry was “inactive”.

Turning to `CNC(=O)c1ccccc1Sc1ccc2c(/C=C/c3ccccn3)n[nH]c2c1`, the Potency entry is “inactive”.

Regarding `COc1ccc(-c2coc3cc(O)ccc3c2=O)cc1`, the Potency result is “inactive”.

Regarding `CCCC(=O)OCCc1ccccc1`, the Potency entry is “inactive”.

Regarding `C=CCCC(=O)/C=C/C1C(C)=CCCC1(C)C` (stereo not given), the Potency result is “inactive”.

As for `O=[N+]([O-])c1ccc(O)cc1C(F)(F)F`, the Potency result was “inactive”.

As to `CN1CCCCC1CCN1c2ccccc2Sc2ccc(S(C)=O)cc21` (stereo not given), the Potency entry was “inactive”.

For `CCCCCCCCCCCCOC(=O)c1ccc(O)cc1`, the Potency is 54.9 µM (active).

On to `O=[N+]([O-])c1cccc(C(F)(F)F)c1`, for which the Potency result was “inactive”.

For `CC(=O)OCC=C(C)C`, the Potency entry is “inactive”.

For `COC(=O)Nc1nc2ccc(C(=O)c3ccccc3)cc2[nH]1`, the Potency result is “inactive”.

With `OCC(F)(F)F`, the Potency result was “inactive”.

For the compound `[Cu+]`, the Potency entry was “inactive”.

`O=C(O)c1cc(-c2ccc(F)cc2F)ccc1O`: the Potency result is “inactive”.

With `CCCC[P+](C)(CCCC)CCCC`, the Potency result was “inactive”.

Regarding `C=CCn1c(=O)n(CC=C)c(=O)n(CC=C)c1=O`, the Potency entry was “inactive”.

As for `COC(=O)c1ccccc1C`, the Potency result is “inactive”.

In the case of `CC(=O)CC(=O)Nc1ccc(S(=O)(=O)O)cc1`, the Potency result was “inactive”.

As to `ClCCl`, the Potency entry is “inactive”.
